Source: PubChem
Ecoli rRNA inh – inhibits bacterial ribosomal RNA function over humanized ribosomes | E. coli WT GFP vs humanized-ribosome RFP mutants, fluorescence, 24 h; hits give low values; DMSO median 0, no signal -100 | actives 1.6% (n = 350,000) | GFP signal change (wild-type ribosome), % (test concentration not listed);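 active means significant combined selectivity score with lowered wild-type GFP, culture density cut under 30%, mutant RFP and density less affected; inactive means any of these conditions unmet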
FGF22 binding – binders of recombinant human FGF22 by thermal shift; Q9HCT0; activity (Tm shift, normalised), % at 9.99 µM; SYPRO orange fluorescence; percent of sucrose octasulfate shift, DMSO zero; AID 651658; actives 1.5% (n = 340,000);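 active means mean Tm shift, scaled 0 neutral to 100 positive control, at about 1.3% or above, every replicate too, limit read from the data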
Target sequence (Q9HCT0 whole entry, looked up): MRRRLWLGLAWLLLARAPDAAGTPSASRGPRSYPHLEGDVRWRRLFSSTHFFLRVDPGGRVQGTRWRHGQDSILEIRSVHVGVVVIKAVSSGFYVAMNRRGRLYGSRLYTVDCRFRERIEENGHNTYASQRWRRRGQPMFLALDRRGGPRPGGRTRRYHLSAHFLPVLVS
ADAM17 inh – inhibits human ADAM17. P78536. actives 0.83% (n = 370,000). recombinant ADAM17, EDANS/DABCYL FRET peptide cleavage. inhibition, % at 6.95 µM;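 active means inhibition above the mean of compounds lying between control limits plus 3 SD, set per campaign, cut at about 8.5% in these data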;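 further: 0% = DMSO-only wells as the low control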
proKLK7 act – proKLK7 (human) activation, primary screen; AID 652039; activation, % at 7 µM; purified proKLK7, EDANS-DABCYL substrate fluorescence; 100% is mature enzyme control, 0% vehicle; actives 0.9% (n = 370,000); P49862;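 active means activation above the mean of all tested compounds plus 3 SD, computed per campaign excluding outliers beyond control limits, cut at about 13% in these data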
Target sequence (P49862 whole entry, looked up): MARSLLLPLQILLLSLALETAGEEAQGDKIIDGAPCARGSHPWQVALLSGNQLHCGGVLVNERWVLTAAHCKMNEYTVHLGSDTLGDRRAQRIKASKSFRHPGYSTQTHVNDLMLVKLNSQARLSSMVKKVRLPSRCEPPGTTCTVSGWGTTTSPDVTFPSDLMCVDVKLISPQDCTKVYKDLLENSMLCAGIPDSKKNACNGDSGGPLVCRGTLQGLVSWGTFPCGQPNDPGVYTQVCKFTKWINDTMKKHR
ADAM10 inh – ADAM10 inhibition, QFRET primary screen. recombinant ADAM10, EDANS/DABCYL FRET peptide cleavage, 3 h. inhibition, % at 7 µM. O14672. actives 0.62% (n = 370,000);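 active means inhibition above a per-campaign cutoff equal to the mean of compounds falling between control-based bounds plus 3 SD, cut at about 20% in these data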;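 further: 0% = DMSO wells while the 100% control is not disclosed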
ADAM10 counter – counter-screen for ADAM17 exosite inhibitors: inhibitors of human ADAM10; shares compounds with ADAM17 inh; recombinant ADAM10, EDANS/DABCYL FRET peptide cleavage, 3 h; inhibition, % at 6.95 µM; actives 47% (n = 2,900); AID 743256;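 active means mean inhibition over the triplicate runs exceeds the activity threshold set in the earlier primary screen, cut at about 20% in these data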;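 further: 0% = DMSO wells and 100% = marimastat wells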
ADAM17 confirm – human ADAM17 inhibition, confirmation; actives 65% (n = 2,900); shares compounds with ADAM17 inh; recombinant ADAM17, EDANS/DABCYL QFRET peptide cleavage; AID 743257; inhibition, % at 6.95 µM;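 active means mean inhibition across replicates above the hit cutoff set in the primary screen, cut at about 8.5% in these data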;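 further: 0% = DMSO wells and 100% = marimastat wells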
The depositor's hits bear a star; / = no result given. Compounds with a hit are over-represented: about 3.8% of the library has one in this group of screens.

SMILES	Ecoli rRNA inh	FGF22 binding	ADAM17 inh	proKLK7 act	ADAM10 inh	ADAM10 counter	ADAM17 confirm
CNC[C@@H]1Oc2c(N)cccc2C(=O)N(C)C[C@@H]1C	1	/	/	/	/	/	/
O=C(CN1C(=O)NC2(CCCCCCC2)C1=O)NCc1ccc(Cl)cc1	-3	0	11*	0	1	3	0
O=C(CNC(=O)/C(=C\c1ccc(Br)cc1)NC(=O)c1ccccc1)OCc1ccccc1	/	/	10*	1	12	22*	6
O=C(Nc1cccc(-c2csc(-c3ccccc3)n2)c1)c1cccs1	/	/	9.8*	-9	19	19	12*
C[C@H](CO)N1C[C@H](C)[C@@H](CN(C)C)Oc2c(NC(=O)CCC(F)(F)F)cccc2C1=O	1	0	10.0*	0	1	-3	2
C[C@H]1CCCCO[C@H](CN(C)C)[C@@H](C)CN([C@@H](C)CO)C(=O)c2cc(NS(=O)(=O)c3cn(C)cn3)ccc2O1	2	0	/	/	/	/	/
CC(C)=CCc1c(O)ccc(C(=O)Cc2ccccc2)c1O	/	/	10*	-1	18	24*	13*
Cc1ccc(S(=O)(=O)N[C@@H]2CC[C@@H](CCn3cc(C4CC4)nn3)O[C@H]2CO)cc1	-1	0	/	/	/	/	/
CO[C@@H]1CN(C)C(=O)c2ccc(NC(C)=O)cc2OC[C@H](C)N(S(=O)(=O)c2cn(C)cn2)C[C@H]1C	1	0	/	/	/	/	/
COc1ccc(S(=O)(=O)N2CCCOC2CNC(=O)C(=O)NCCO)cc1 (centres undefined)	/	0	10.0*	0	5	7	9.4*
COc1cccc(C#Cc2ccc3c(c2)O[C@H](CN(C)S(=O)(=O)c2ccccc2F)[C@H](C)CN([C@H](C)CO)S3(=O)=O)c1	5	0	11*	-1	-6	-24	-5
O=C1[C@@H]2Cc3c([nH]c4ccccc34)C(c3ccccc3)N2C(=O)CN1C1CCN(Cc2ccccc2)CC1 (some centres undefined)	-24	0	3	6	11	/	/
O=C(CSc1nnc(Cc2ccccc2)n1-c1cccc(Cl)c1)N1CCOCC1	/	/	-1	0	-13	/	/
Cc1ccccc1S(=O)(=O)N1C[C@H](O)COC[C@H]2O[C@H](CC(=O)O)CC[C@@H]21	3	0	/	/	/	/	/
O=C1NC(Cc2ccccc2)c2nc3cc(F)ccc3c(=O)n2-c2cc(Cl)ccc21 (centres undefined)	-1	0	-2	1	1	/	/
C[C@@H]1CN([C@@H](C)CO)S(=O)(=O)c2ccc(Br)cc2O[C@@H]1CN(C)Cc1ccncc1	-3	0	/	/	/	/	/
O=C1NC(Cc2ccccc2)c2nc3ccc(F)cc3c(=O)n2-c2cc(Cl)ccc21 (centres undefined)	2	0	13*	1	6	-6	1
CCOc1ccccc1NC(=O)C(OC(=O)c1ccc(O)cc1)c1ccccc1 (centres undefined)	-42	0	9.6*	0	19	33*	20*
COC(=O)c1ccc(COc2ccccc2/C=N/NC(=O)c2cccnc2)cc1	1	0	8.7*	-13	5	16	7
COc1ccc(C#Cc2ccc3c(c2)[C@]2(C(=O)N3)[C@H](c3ccc(O)cc3)N3[C@H](c4ccccc4)[C@H](c4ccccc4)OC(=O)[C@H]3[C@@H]2C(=O)N2CCCCCCC2)cc1	/	0	/	/	/	/	/
Cc1ccc(S(=O)(=O)n2c(C)nc3ccccc32)cc1	9	0	0	1	5	/	/
C[C@H]1CN([C@@H](C)CO)C(=O)c2cc(C#CC3CC3)cnc2O[C@@H]1CN(C)C(=O)C1CCCCC1	-2	/	/	/	/	/	/
Cc1ccc(O)c(-c2cc(C(=O)Nc3ccc(S(=O)(=O)N4CC(C)OC(C)C4)cc3)[nH]n2)c1 (centres undefined)	/	/	9.2*	0	16	17	9.4*
COc1ccc2c(C(F)(F)F)cc(=O)oc2c1C	/	/	9.8*	-1	13	17	8
COc1ccc(NC(=O)CN(C)C(=O)/C=C/c2cn(-c3ccccc3)nc2-c2ccc(C)cc2)cc1	5	0	13*	-1	5	2	10*
SMILES	Ecoli rRNA inh	FGF22 binding	ADAM17 inh	proKLK7 act	ADAM10 inh	ADAM10 counter	ADAM17 confirm
Cc1cccc(-n2c(SCC(=O)NCc3ccc4c(c3)OCO4)nc3ccccc3c2=O)c1	10	0	-4	0	-4	/	/
COc1ccc(OC)c(-c2csc(NC(=O)Cc3ccc(F)cc3)n2)c1	-38	0	8.6*	0	10	32*	16*
CC(=O)Nc1ccc(Sc2ncnc3scc(-c4ccccc4)c23)cc1	/	/	10*	-1	7	14	10.0*
C[C@@H]1CN([C@@H](C)CO)C(=O)c2cc(NC(=O)CCC(F)(F)F)ccc2O[C@@H](C)CCCCO[C@H]1CN(C)Cc1ccccc1	1	/	/	/	/	/	/
C/C(=N\OC(=O)NC(C)C)c1sc(-c2ccc(Cl)cc2)nc1C	/	/	-3	-1	-6	/	/
COCC(=O)Nc1ccc2c(c1)[C@@H]1C[C@@H](CC(=O)O)O[C@@H](CO)[C@@H]1O2	-2	0	/	/	/	/	/
O=C(N[C@@H]1CC[C@H](CCNC(=O)C2CC2)O[C@@H]1CO)c1ccccn1	0	0	/	/	/	/	/
COc1ccc(Nc2nc(N)nc(CSC(=S)N3CCCCC3C)n2)cc1 (centres undefined)	-22*	0	9.7*	1	11	13	10*
COc1ccc(Cl)cc1NC(=O)c1nnn(CC(=O)Nc2ccc(C)c(C)c2)c1N	6	0	11*	0	8	-6	2
COCCCN1C(=O)c2[nH]nc(-c3cc(C)cc(C)c3O)c2C1c1ccc(O)c(OC)c1 (centres undefined)	-1	/	2	-1	4	/	/
CS(=O)(=O)N1CC(=O)N2[C@H](C1)[C@H](c1ccc(C#Cc3cccc(F)c3)cc1)[C@@H]2CO	1	/	/	/	/	/	/
CCc1noc(C)c1C(=O)N(CC)c1nc2c(C)cccc2s1	-10	/	1	0	-6	/	/
CCOc1ccc(CCN2C(=S)N([C@@H](Cc3ccc(O)cc3)CN3CCC[C@@H]3CN3C(=S)NC[C@@H]3Cc3ccccc3)C[C@@H]2Cc2ccc(O)cc2)cc1	10	0	12*	-1	19	17	8.8*
COc1ccc(NC(=O)c2oc3ccccc3c2NC(=O)C(C)(C)C)cc1	/	/	9.7*	1	9	9	8.8*
COc1cccc(C#Cc2ccc3c(c2)O[C@H](CN(C)S(=O)(=O)c2ccccc2F)[C@@H](C)CN([C@@H](C)CO)S3(=O)=O)c1	4	0	/	/	/	/	/
CC(C)C[C@H]1CNC(=S)N1C[C@H]1CCCN1C[C@H](Cc1ccccc1)N1C[C@H](Cc2ccc(O)cc2)N(CCc2ccccc2)C1=S	12	0	9.5*	0	7	14	9.5*
